Source: PubChem BioAssay
Casp6 inh = blocks human caspase-6 cleavage activity | P55212 | purified caspase-6, Z-VEID-R110 cleavage fluorescence | inhibition, % at 12.5 µM | 350,000 compounds, 0.53% hits | AID 686996;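 active = mean inhibition across replicates at least about 35%, with every replicate also reaching that limit, limit read from the data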;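 also: 0% = median of neutral control wells and 100% = no fluorescence left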
FGF22 binding = binders of recombinant human FGF22 by thermal shift; Q9HCT0; SYPRO orange fluorescence; percent of sucrose octasulfate shift, DMSO zero; activity (Tm shift, normalised), % at 9.99 µM; 340,000 compounds, 1.5% hits;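 active = mean Tm shift, scaled 0 neutral to 100 positive control, at about 1.3% or above, every replicate too, limit read from the data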
Target sequence (Q9HCT0 whole entry, looked up): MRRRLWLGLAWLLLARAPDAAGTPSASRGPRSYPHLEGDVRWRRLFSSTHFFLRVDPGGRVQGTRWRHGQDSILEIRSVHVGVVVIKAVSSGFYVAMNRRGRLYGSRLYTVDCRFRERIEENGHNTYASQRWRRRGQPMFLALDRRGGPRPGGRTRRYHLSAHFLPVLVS
INS-1E GSIS act = GLuc luminescence reporter in INS-1E cells, primary screen for activators of glucose-dependent secretion of insulin; activation, % at 16.6 µM; INS-1E GLuc reporter insulin secretion, 2-3 h; 370,000 compounds, 0.61% hits; AID 743287;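 active = lowest replicate activation of at least 40%, so every replicate reaches that level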;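 also: 0% = median of neutral control wells and 100% = median of IBMX positive control wells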
SIRT5 block = inhibitors of human sirtuin-5 desuccinylase; Q9NXA8; Purified SirT5, succinyl-peptide AMC, trypsin-coupled fluorescence; inhibition, % at 15 µM; 330,000 compounds, 1.1% hits; in the data active = inhibition above about 15%
Target sequence (Q9NXA8 whole entry, looked up): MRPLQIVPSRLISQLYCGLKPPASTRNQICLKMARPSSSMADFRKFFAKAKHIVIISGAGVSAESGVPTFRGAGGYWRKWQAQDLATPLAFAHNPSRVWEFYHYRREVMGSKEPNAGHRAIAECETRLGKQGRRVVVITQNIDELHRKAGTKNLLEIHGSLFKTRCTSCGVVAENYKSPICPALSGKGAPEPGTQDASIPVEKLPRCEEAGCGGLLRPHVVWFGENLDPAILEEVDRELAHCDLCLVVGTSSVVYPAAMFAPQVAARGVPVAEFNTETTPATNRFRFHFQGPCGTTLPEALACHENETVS
ERAP1 inh = inhibitors of human ERAP1 aminopeptidase. recombinant ERAP1, Leu-AMC fluorescence, 60 min. Q9NZ08. inhibition, % at 10.7 µM. 340,000 compounds, 0.15% hits;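 active = mean replicate inhibition of at least 30%, or all replicates individually reaching that 30% level; inactive = mean below 30% and not every replicate reaching it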;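 also: 0% = neutral control wells and 100% = L-leucinethiol positive control wells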
* marks the source's active call; other numbers are inactive results; x = not tested or not shown; ! = not active in a repeat. This is a sample that favours compounds with a hit; in the whole collection about 3.3% have one here.

SMILES	Casp6 inh	FGF22 binding	INS-1E GSIS act	SIRT5 block	ERAP1 inh
COC(=O)[C@]12CCCCC=C1N(Cc1cccc3ccccc13)C(=O)[C@H](CC(=O)NCCCCc1ccccc1)C2	-0.7	0.4	1.7	0.5	-0.4
O=C(C[C@@H]1CC[C@H]2[C@@H](COC[C@@H](O)CN2C(=O)Nc2ccc(Cl)c(Cl)c2)O1)NCc1ccc(Cl)c(Cl)c1	0.0	0.1	-27.5	15.5*	-1.1
COc1ccc(C#Cc2ccc3c(c2)O[C@H](CN(C)C(=O)Nc2cccc(OC)c2)[C@@H](C)CN([C@H](C)CO)S3(=O)=O)cc1	0.1	0.4	-2.4	16.9*	-0.1
COc1ccc(S(=O)(=O)Nc2ccc3c(c2)C(=O)N([C@H](C)CO)C[C@H](C)[C@H](CN(C)C(=O)Nc2c(C)noc2C)OCCCC[C@H](C)O3)cc1	1.0	1.3*	-1.6	1.9	-1.0
C[C@@H]1CCCCO[C@@H](CN(C)C(=O)C2CCCCC2)[C@@H](C)CN([C@H](C)CO)C(=O)c2cc(NC(=O)Nc3ccc(F)cc3)ccc2O1	-1.0	-0.1	2.7	0.9	2.1
C[C@@H]1CN([C@@H](C)CO)C(=O)c2cc(NC(=O)Nc3ccccc3)ccc2O[C@H]1CN(C)S(=O)(=O)c1ccc(F)cc1	x	0.0	-9.4	1.1	-5.4
CCNC(=O)C[C@@H]1CC[C@H]2[C@@H](COC[C@H](O)CN2C(=O)Nc2c(C)noc2C)O1	0.9	0.1	5.7	0.5	-0.3
COc1ccc(NC(=O)N2C[C@@H](O)COC[C@H]3O[C@H](CC(=O)NCc4ccccc4OC)CC[C@@H]32)cc1	0.0	-0.1	0.4	-1.9	-0.7
C[n+]1cccc(C2C(C#N)=C(N)Oc3c2ccc2ccccc32)c1 (configuration not stated)	-9.6	0.0	x	-3.5	x
CC(C)C1C(=O)N(Cc2cn(Cc3ccco3)nn2)CCS(=O)(=O)N1Cc1ccc(-c2cccc(N(C)C)c2)cc1 (configuration not stated)	-4.5	0.8	16.0	x	3.9
CC(C)C[C@H]1CN([C@@H](Cc2ccc(O)cc2)CN2CCC[C@H]2CN2C(=O)C(=O)NC[C@@H]2Cc2ccc(O)cc2)C(=O)C(=O)N1CCc1ccccc1	7.5	-0.3	43.7*	-3.5	1.8
CCCNC(=O)N(C)C[C@@H]1Oc2ncc(-c3ccncc3)cc2C(=O)N([C@H](C)CO)C[C@@H]1C	-3.8	0.2	3.7	0.4	32.9*!
O=C(NC(=S)Nc1ccc(Br)c(Cl)c1)C1CC1	-1.4	0.0	-33.5	0.0	3.5
CC[N+](C)(CC)CC(=O)OCC1C(C)C=C(C)CC1C (configuration not stated)	-3.6	-0.3	21.6	5.5	105.8*
O=C(Cc1cccnc1)N1CC2(C1)[C@H](c1ccccc1)[C@H](CO)N2C(=O)C1CCC1	2.2	x	-16.0	1.0	-12.3
Cc1c(NS(=O)(=O)c2cc(C(=O)NCCN(C)C)ccc2Cl)c(=O)n(-c2ccccc2)n1C	42.3*	0.0	3.8	-2.0	-0.4
NNC(=O)Cn1c(-c2ccccc2)cc2ccccc21	-0.1	0.0	-0.2	21.2*	-1.4
CO[C@@H]1CN(C)C(=O)c2ccc(NS(C)(=O)=O)cc2OC[C@@H](C)NC[C@@H]1C	-0.3	-0.3	-11.1	-4.9	-0.7
COc1ccc(S(=O)(=O)N2C[C@@H](O)COC[C@@H]3O[C@@H](CC(=O)NCc4ccc(Cl)c(Cl)c4)CC[C@H]32)cc1	1.0	-0.3	-25.7	15.3*	-0.2
O=C(O)C1=C[C@H](c2coc3ccccc3c2=O)C[C@H](OCCCCO)O1	-4.5	0.1	-13.7	16.1*!	3.0
CC12CCC(C(=O)NCCc3ccccc3)(OC1=O)C2(C)C (configuration not stated)	-0.9	0.1	-0.3	15.1*	-2.7
COC(=O)C1C(c2ccc(N(C)C)cc2)C(C(=O)OC)S(=O)(=O)CS1(=O)=O (configuration not stated)	-0.8	43.0*	4.4	1.5	-5.0
O=C(Nc1ccc2c(c1)[C@H]1C[C@H](CC(=O)N3CCc4ccccc4C3)O[C@@H](CO)[C@H]1O2)NC1CCCC1	1.7	0.1	-17.4	1.3	-2.8
CN1[C@@H]2CN(C(=O)C3CCOCC3)c3ccccc3[C@@H]2[C@@H]1CO	-1.9	0.0	5.9	-1.1	0.1
COc1ccc(/C=C/C(=O)O)cc1S(=O)(=O)NCc1ccco1	12.4	0.3	10.1	-1.1	1.3
SMILES	Casp6 inh	FGF22 binding	INS-1E GSIS act	SIRT5 block	ERAP1 inh
Cc1cc(C)cc(N(CC(=O)N2CCCCCC2)S(C)(=O)=O)c1	36.4*	-0.1	10.2	2.7	-2.4
CCN1/C(=C\C(=S)Nc2ccccc2)Sc2ccccc21	-1.4	44.2*	x	0.7	0.7
O=C(C[C@@H]1C[C@@H]2c3cc(NC(=O)NC4CCCC4)ccc3O[C@@H]2[C@H](CO)O1)NCc1ccccc1F	-0.2	0.2	-1.5	0.6	-1.6
O=C(Nc1ccc(N2CCOCC2)c(F)c1)c1cccs1	-1.4	0.1	28.1	2.2	3.0
O=C(C[C@@H]1CC[C@H]2[C@@H](COC[C@@H](O)CN2S(=O)(=O)c2ccccc2)O1)Nc1ccc(-c2ccccc2)cc1	2.2	0.1	-13.0	-0.5	1.8
CCCc1cc(NCCOCCO)n2c(nc3ccccc32)c1C#N	-1.8	0.1	x	x	-21.0
Cc1noc(C)c1NC(=O)Nc1ccc2c(c1)C(=O)N([C@@H](C)CO)C[C@@H](C)[C@@H](CN(C)C(=O)c1ccccc1)OCCCC[C@@H](C)O2	0.7	-0.5	-4.1	-3.2	-0.9
COc1ccc(CN(C)C[C@H]2Oc3ccc(NC(=O)Nc4ccccc4)cc3C(=O)N([C@H](C)CO)C[C@@H]2C)cc1	x	0.0	-1.9	4.7	-4.9
CC(C)C(=O)Nc1ccc2c(c1)C(=O)N(C)[C@H]1CC[C@H](CC(=O)NCC3CC3)O[C@H]1CO2	2.2	-0.6	7.7	-2.5	-0.3
COc1ccc(N2CC(NS(=O)(=O)c3cccs3)CC2=O)cc1OC (configuration not stated)	0.2	-0.1	41.1*	-2.3	-1.2
C#Cc1ccc([C@@H]2C=C(C(=O)Nc3ccccc3)O[C@H](OCC)[C@H]2CCCO)cc1	-1.1	0.1	10.6	5.9	-1.3
CO[C@@H]1CN(C)C(=O)c2cc(NC(C)=O)ccc2OC[C@H](C)N(C(=O)C2CCOCC2)C[C@H]1C	-1.9	0.1	-7.4	x	-2.2
CCN1CCN(Cc2c(O)ccc3c(C)cc(=O)oc23)CC1	-15.6	0.0	1.0	-129.3	32.8*
O=C(C[C@@H]1C=C[C@H](NC(=O)Nc2cc(F)ccc2F)[C@@H](CO)O1)Nc1ccccc1	0.0	0.1	9.5	-4.2	0.5
C[n+]1ccccc1/C=N/O	1.0	-0.2	14.1	-1.1	92.2*!
COc1ccc(CNC(=O)C2CCN(S(=O)(=O)c3ccccc3)CC2)cc1	0.3	-0.2	-11.9	1.4	-1.1
Cc1cc(Cl)ccc1Oc1nc(-c2ccccc2)ncc1S(C)(=O)=O	x	x	149.7*	x	x
CCN(CC)CCNC(=O)CCN1N=C(c2ccccc2)CCC1=O	x	-0.2	6.2	25.9*	-0.3
